High-throughput results deposited in PubChem by National Center for Advancing Translational Sciences (NCATS).
The list is not random: actives were taken first. Their share in the collection is about 19%.
DT40 TDP1 CPT – DT40-hTDP1 cell growth loss with CPT; chicken DT40 Tdp1-/-;hTDP1 cells + 20 nM CPT, ATP luminescence, 48 h; Potency, µM (highest dose often 46.2 µM), most hits filed as inhibitors; 420,000 compounds, 12% hits; also: nearly all actives have a fitted effect of over 55% in size
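Chicken DT40 Tdp1-/- cells complemented with human TDP1, 400 cells/well, exposed to compounds plus 20 nM camptothecin for at least 48 h at 37 C; viability read as ATP content by CellTiter-Glo luminescence.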
HT1080 IDH1KD tx – HT-1080 IDH1 knockdown cell toxicity (counter line); HT-1080 IDH1 knockdown viability, ATP luminescence, 48 h; Potency, µM (top dose mostly 46.1 µM), hits mostly cytotoxic; 360,000 compounds, 2% hits; AID 686971
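% activity derives from luminescence (CellTiter-Glo), normalised to DMSO and no-cell wells. HT-1080-IDH1KD cells, 750/well, had 48 h compound exposure at 37 °C.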
DT40 TDP1 no CPT – qHTS for Inhibitors of human tyrosyl-DNA phosphodiesterase 1 (TDP1): qHTS in cells in absence of CPT; DT40 Tdp1-/- hTDP1 cells, no CPT, ATP luminescence, 48 h; Potency, µM (series often up to 46.2 µM), usual class: inhibitors; 420,000 compounds, 15% hits; AID 686978, 2013; also: nearly all actives have a fitted effect of over 55% in size
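Luminescent ATP content (CellTiter-Glo) served as the growth readout. Knockout chicken DT40 cells expressing human TDP1 were exposed to compounds without camptothecin for a minimum 48 hr at 37 °C.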
IL1B secr inh – blocks inflammasome-driven IL-1 beta release; THP-1 LPS/ATP IL-1B secretion, AlphaLISA, 16 h; active compounds read low; AID 743279; activity change, % at 57.5 µM; 360,000 compounds, 4.7% hits; in the data active = activity change below about -50%; inconclusive = mostly about -30% to -49%
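Secreted IL-1B measured by AlphaLISA bead assay after 16 h compound exposure of THP-1 cells; compounds (final up to 57.5 uM) added 1 h before LPS (250 ng/mL) and ATP (1.25 mM) stimulation; lower signal means less secretion.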
HT1080NT lethal – kills 2HG-producing HT-1080-NT fibrosarcoma cells; HT-1080-NT fibrosarcoma viability, CellTiter-Glo ATP luminescence, 48 h; Potency, µM (titrated, usually from 46.1 µM), usual class: cytotoxic; 360,000 compounds, 1.6% hits; AID 686970;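 also: NT is the 2HG producing partner of a matched IDH1 knockdown line; nearly all actives have a fitted effect of over 55% in size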
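A 48-hour cytotoxicity screen used HT-1080-NT cells plated 2 hours before compound delivery. ATP-based CellTiter-Glo luminescence measured viability, normalized to DMSO and no-cell controls.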
Each line names hits and unclear results; the compound was inactive in the other large screens. Unless noted, calls follow the shape of the dose curve; as a rule, active = well fitted curve in the direction sought with a large enough effect; inconclusive = small, poorly fitted or top-dose-only effect, or another doubt; inactive = no such curve, though single readings can be large; an effect the other way counts as inactive or inconclusive.

CC1=C(C(=O)N(C(C)C)C(C)C)CC(CC(=O)NC2CCCCC2)C(=O)N1CCC1=CCCCC1 (centres undefined)	DT40 TDP1 CPT inconclusive, DT40 TDP1 no CPT 23µM
CCCCOc1ccc(C(=O)Nc2ccncc2)cc1	DT40 TDP1 CPT 5.17µM, DT40 TDP1 no CPT 2.59µM, IL1B secr inh inconclusive
CCOC(=O)[C@]12CCC=C1N(Cc1ccc3c(c1)OCO3)C(=O)[C@H](CC(=O)NCc1ccc(C)o1)C2	DT40 TDP1 CPT inconclusive, DT40 TDP1 no CPT 23µM
O=C(Nc1ccccc1Cl)Nc1ccccc1Cl	DT40 TDP1 no CPT inconclusive
O=C(Nc1ccc(F)c(F)c1)c1cnn2c1NC(=C1CC1)C=C2C(F)F	none (no result: IL1B secr inh)
CCCCCCOc1ccc(OC(=O)c2ccncc2)cc1	DT40 TDP1 CPT 13µM, HT1080 IDH1KD tx 16.4µM, DT40 TDP1 no CPT 23.1µM, HT1080NT lethal inconclusive
C/C(=N\NC(=O)CN1CCN(Cc2ccccc2)CC1)c1cccs1	none
OC(c1cccc(F)c1)c1ncc(-c2ccc(C(F)(F)F)cc2)[nH]1 (centres undefined)	DT40 TDP1 CPT inconclusive, HT1080 IDH1KD tx inconclusive, DT40 TDP1 no CPT 16µM
CCOC(=O)C1=C(C)NC2=C(C(=O)CC(c3cccs3)C2)C1c1cccs1 (centres undefined)	DT40 TDP1 CPT inconclusive, HT1080 IDH1KD tx 15µM, DT40 TDP1 no CPT inconclusive, IL1B secr inh inconclusive, HT1080NT lethal inconclusive
CCOC(=O)C[C@H]1c2cc(C(F)(F)F)ccc2S(=O)(=O)N1Cc1ccccc1	DT40 TDP1 CPT inconclusive, DT40 TDP1 no CPT inconclusive
CC(=O)Oc1ccc([C@@H]2COc3c(ccc4c3C=CC(C)(C)O4)C2)c(OC(C)=O)c1	DT40 TDP1 CPT inconclusive, DT40 TDP1 no CPT inconclusive
CC(=O)Nc1ccc(C(=O)COC(=O)c2cccs2)c(F)c1	none
Cc1ccc(C)c(C2NC(=O)c3ccccc3N2)c1 (centres undefined)	DT40 TDP1 CPT 0.73µM, HT1080 IDH1KD tx 2.3µM, DT40 TDP1 no CPT 0.58µM, HT1080NT lethal inconclusive
COc1cc(NC(=O)CCc2c(C)noc2C)c(Cl)cc1C(=O)O	none
CCCCn1nnnc1C(c1cccc2ccccc12)N1CCN(C/C=C/c2ccccc2)CC1 (centres undefined)	DT40 TDP1 CPT inconclusive, HT1080 IDH1KD tx inconclusive, DT40 TDP1 no CPT 20.6µM, IL1B secr inh -58.6, HT1080NT lethal inconclusive
COC(=O)c1ccc(NC(=S)NC(=O)c2cc(-c3ccccc3)nc3ccccc23)cc1	DT40 TDP1 CPT inconclusive, DT40 TDP1 no CPT inconclusive
CC(=O)Nc1ccc(NC(=O)C(Cc2ccccc2)NC(=O)C2CCCCC2)cc1 (centres undefined)	none
COc1ccc(-c2cn[nH]c2-c2ccc(OCc3ccccc3)cc2O)cc1OC	DT40 TDP1 CPT 16µM, HT1080 IDH1KD tx 13µM, DT40 TDP1 no CPT 18µM, IL1B secr inh -101, HT1080NT lethal inconclusive
CCc1ccc(CN(C)C(=O)c2cc(COc3cccc4cnccc34)on2)cc1	DT40 TDP1 CPT 9.2µM, HT1080 IDH1KD tx 14.6µM, DT40 TDP1 no CPT 6.51µM, HT1080NT lethal inconclusive
CCN(CC(=O)NC(C)(C)C)C(=O)c1ccc2c(c1)S(=O)(=O)c1ccccc1C2=O	none
CCC(C)NC(=O)C(=O)Nc1c2c(nn1-c1ccccc1)CS(=O)(=O)C2 (centres undefined)	none (no result: HT1080 IDH1KD tx, IL1B secr inh, HT1080NT lethal)
CC(C)Oc1cccc(C(=O)Nc2ccc(-c3nc4cc(Cl)cc(Cl)c4o3)cc2)c1	none (no result: HT1080 IDH1KD tx, IL1B secr inh, HT1080NT lethal)
COc1ccccc1N1CCN(S(=O)(=O)CCNC(=O)c2ccco2)CC1	none
COC(=O)/C=c1\[nH]c2nnc(C)n2c1=O	none
O=c1c2ccc(F)cc2sn1-c1ccccc1	DT40 TDP1 CPT 2.6µM, HT1080 IDH1KD tx inconclusive, DT40 TDP1 no CPT 2.9µM, IL1B secr inh -106
Cc1cccc(Oc2nc3ccccn3c(=O)c2/C=C(\C#N)c2nc3ccccc3s2)c1C	DT40 TDP1 CPT 21µM, DT40 TDP1 no CPT 4.6µM (no result: HT1080 IDH1KD tx, IL1B secr inh, HT1080NT lethal)
C=CCNC(=O)C(C#N)c1nc2ccccc2nc1N1CCN(Cc2ccccc2)CC1 (centres undefined)	none
CCC(O)C1CCN(C(=O)c2ccc(OC3CCN(Cc4ccccn4)CC3)cc2)CC1 (centres undefined)	none
CN(Cc1cc(-c2ccccc2)on1)C(=O)c1cc(COc2c(F)cccc2F)on1	DT40 TDP1 CPT 10.3µM, DT40 TDP1 no CPT inconclusive
COc1ccccc1OCCCOc1ccc(/C=C2\SC(=O)NC2=O)cc1OC	DT40 TDP1 CPT 16µM, HT1080 IDH1KD tx inconclusive, DT40 TDP1 no CPT 13µM
COc1ccccc1OCC(=O)NCC1CCCN(Cc2cnn(C(C)C)c2)C1 (centres undefined)	none
Cc1cc(NC(=O)NCc2ccc3c(c2)CCN3C(=O)c2ccccc2)ccc1Br	DT40 TDP1 CPT inconclusive, DT40 TDP1 no CPT 16µM (no result: HT1080 IDH1KD tx, IL1B secr inh, HT1080NT lethal)
Cc1ccc(C)c(C(=O)OCC(=O)Nc2cccc(S(=O)(=O)N3CCCCC3)c2)c1	DT40 TDP1 CPT 18.4µM, HT1080 IDH1KD tx inconclusive, DT40 TDP1 no CPT 10.3µM, HT1080NT lethal inconclusive
CCn1c(=O)c([N+](=O)[O-])c(NC2CCS(=O)(=O)C2)c2ccccc21 (centres undefined)	none
O=C(Cc1nc2ccccc2[nH]1)N1CCC(n2c(C3CCC3)nc3cccnc32)CC1	none (no result: HT1080 IDH1KD tx, IL1B secr inh, HT1080NT lethal)
C=CCOC(=O)C(C#N)c1nc2ccccc2nc1N1CCN(c2ccccc2OC)CC1 (centres undefined)	DT40 TDP1 CPT inconclusive, DT40 TDP1 no CPT inconclusive
CCCC(C(=O)N(C)CC(=O)Nc1ccc(N2CCOCC2)cc1)c1ccccc1 (centres undefined)	none
CN(C)c1cccc(F)c1C(=O)NC(=O)Nc1ccc(Cl)cc1	DT40 TDP1 CPT 5.2µM, HT1080 IDH1KD tx inconclusive, DT40 TDP1 no CPT 6.5µM, HT1080NT lethal inconclusive
CCOC(=O)C(=CNc1ccc(C)cc1C)C(=O)OCC	DT40 TDP1 CPT inconclusive, DT40 TDP1 no CPT 16µM
CC1CN(S(=O)(=O)c2cccc(C(=O)Nc3ccc(S(=O)(=O)NC4=NCCCCC4)cc3)c2)CC(C)O1 (centres undefined)	DT40 TDP1 CPT inconclusive, DT40 TDP1 no CPT inconclusive
Cc1ccc(O)c(N=Nc2nccs2)c1	DT40 TDP1 CPT 1.2µM, HT1080 IDH1KD tx inconclusive, DT40 TDP1 no CPT 0.92µM, HT1080NT lethal inconclusive
O=C(COC(=O)[C@H](Cc1ccccc1)NC(=O)c1ccco1)NCc1ccccc1	none
Cc1sc2nc(C3CC3)nc(SCC(=O)NCc3ccco3)c2c1C	DT40 TDP1 CPT inconclusive, DT40 TDP1 no CPT inconclusive, HT1080NT lethal inconclusive
Cc1ccc(-c2nnc(Nc3cccc(Cl)c3)c3ccccc23)cc1S(=O)(=O)NCC1CCCO1 (centres undefined)	DT40 TDP1 CPT 23µM, DT40 TDP1 no CPT 4.1µM (no result: HT1080 IDH1KD tx, IL1B secr inh, HT1080NT lethal)
Cc1ccc(CNC(=O)c2cc3cc(C)ccc3n2C)cc1	none (no result: HT1080 IDH1KD tx, IL1B secr inh, HT1080NT lethal)
COC(=O)c1c(-c2ccc(F)cc2)noc1N	HT1080 IDH1KD tx 11.2µM
CCOC(=O)C1=C(C)NC2=C(C(=O)OC2)C1c1ccccc1 (centres undefined)	DT40 TDP1 CPT inconclusive, HT1080 IDH1KD tx 21µM, DT40 TDP1 no CPT inconclusive, HT1080NT lethal inconclusive
Cc1ccc(-c2nnc(N3CCN(CCO)CC3)c3ccccc23)cc1	DT40 TDP1 no CPT inconclusive, IL1B secr inh inconclusive
C/C(=N\Nc1ccccn1)c1ccc(S(=O)(=O)NCc2ccco2)cc1	DT40 TDP1 no CPT inconclusive
